Drawing on PubChem BioAssay (NCATS), this text covers Potency for 26 compounds.

Experiment [1] has as its target Cytochrome P450 2C9 (Homo sapiens) (UniProt P11712). Nature of the experiment: Cytochrome P450 family 2 subfamily C member 9 (CYP2C9) small molecule antagonists: luciferase biochemical (cell-free) qHTS assay (AID 1645842; active = well fitted curve in the direction sought with a large enough effect in the repeat runs; an effect the other way counts as inactive or inconclusive; also: nearly all actives have a fitted effect of over 55% in size; also: potency is read from the fitted curve at half-maximal effect). The following applies: P450-Glo CYP2C9 enzyme assay, luciferin luminescence; series mostly up to 57.4 µM. The method, boiled down:
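Luminescence, after 20 min with luciferin detection reagent, reflected CYP2C9 turnover during a 1 h NADPH-driven reaction at 37C. Enzyme-substrate mix contained 0.4% bovine serum albumin and was preincubated with compound 10 min at room temperature.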

A short description of experiment [2]: Primary qHTS for inhibitors of nuclear receptor binding SET domain protein 2 (NSD2) in an isogenic RCH-ACV NSD2 p.E1099K mutant (9B) (AID 1645876). Also: nearly all actives have a fitted effect of over 70% in size. Also: potency is read from the fitted curve at half-maximal effect. Conditions: RCH-ACV NSD2 E1099K (9B) viability, CellTiter-Glo, 72 h; series mostly up to 44.9 µM. (In general: qHTS replaces the single test concentration by a dilution series.)
Experiment [3] is described as follows: Primary qHTS for inhibitors of nuclear receptor binding SET domain protein 2 (NSD2) in an RCH-ACV wild type WT cells (2C) (AID 1645877). Also: nearly all actives have a fitted effect of over 70% in size. Also: potency is read from the fitted curve at half-maximal effect. Conditions: RCH-ACV (leukaemia line) NSD2 WT (2C) viability, CellTiter-Glo, 72 h; series mostly up to 44.9 µM.
Experiment [4] addresses N-terminal Xaa-Pro-Lys N-methyltransferase 1 (Homo sapiens) (UniProt Q9BV86). Nature of the experiment: Confirmatory qHTS for Inhibitors of N-terminal methyltransferase 1 (NTMT1): MTaseGlo Assay (AID 1645874).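 Also: luminescence from SAH made as NTMT1 methylates SPKRIA peptide using SAM; nearly all actives have a fitted effect of over 65% in size.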 Conditions: NTMT1 enzyme, MTase-Glo SAH luminescence; series mostly up to 100 µM. In a few lines:
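qHTS format: NTMT1 125 nM, SAM 100 uM, peptide SPKRIA 1 uM final; 15 min compound preincubation, 30 min reaction at room temperature. MTase-Glo luminescence.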

Several values for one entry are separate records, joined by “and”; a condition that tells them apart may be missing. Equal values may be shown once. Records with an inconclusive call do not appear. Activity calls are given as the source filed them. Unless noted, calls follow the shape of the dose curve; as a rule, active = well fitted curve in the direction sought with a large enough effect; inconclusive = small, poorly fitted or top-dose-only effect, or another doubt; inactive = no such curve, though single readings can be large; an effect the other way counts as inactive or inconclusive.

Sequence of Cytochrome P450 2C9 (Homo sapiens) (P11712 whole entry, looked up): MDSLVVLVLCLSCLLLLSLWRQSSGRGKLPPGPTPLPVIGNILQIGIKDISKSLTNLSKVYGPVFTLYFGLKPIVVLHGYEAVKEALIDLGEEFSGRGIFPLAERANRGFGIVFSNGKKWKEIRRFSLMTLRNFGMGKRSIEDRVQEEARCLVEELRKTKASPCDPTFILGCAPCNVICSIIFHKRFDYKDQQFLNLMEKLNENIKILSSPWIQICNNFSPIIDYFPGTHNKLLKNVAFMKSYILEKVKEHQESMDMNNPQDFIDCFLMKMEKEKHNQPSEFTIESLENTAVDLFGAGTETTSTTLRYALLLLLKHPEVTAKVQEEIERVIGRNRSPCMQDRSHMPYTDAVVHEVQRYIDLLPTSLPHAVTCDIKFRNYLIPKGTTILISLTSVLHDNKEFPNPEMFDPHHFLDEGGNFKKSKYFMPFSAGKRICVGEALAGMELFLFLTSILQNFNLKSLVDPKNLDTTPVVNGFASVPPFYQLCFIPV
Sequence of N-terminal Xaa-Pro-Lys N-methyltransferase 1 (Homo sapiens) (Q9BV86 whole entry, looked up): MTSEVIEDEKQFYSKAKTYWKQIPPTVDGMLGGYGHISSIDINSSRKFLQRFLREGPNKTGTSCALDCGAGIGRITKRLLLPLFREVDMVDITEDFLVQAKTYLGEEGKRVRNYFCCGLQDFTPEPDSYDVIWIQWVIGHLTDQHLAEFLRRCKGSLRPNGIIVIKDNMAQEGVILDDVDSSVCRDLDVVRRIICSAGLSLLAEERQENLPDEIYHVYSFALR

As for `Cc1c(OCc2cccc(-c3ccc(C(=O)O)cc3)c2)cc2c(c1C)C(=O)C(C1CCCC1)C2` (stereo not given), the Potency in experiment [1] was 19 µM (active). Moreover, the Potency result in experiment [2] and in experiment [3] was “inactive” in each case.
In the case of `CCCCC1CCN(CCCN2C(=O)CCc3ccccc32)CC1`, the Potency result in experiment [1] was “inactive”. Further, the Potency was 20.5 µM (active) in experiment [2] and 11.5 µM (active) in experiment [3].
On to `CCOc1cc(C(C)(C)C)ccc1C1=N[C@@](C)(c2ccc(Cl)cc2)[C@@](C)(c2ccc(Cl)cc2)N1C(=O)N1CCN(CC(=O)N2CCOCC2)CC1`, for which the Potency is 21.3 µM (active) in experiment [1], 1.03 µM (active) in experiment [2] and 1.03 µM (active) in experiment [3].
Take `Cc1cc(C(=O)Nc2cc(Nc3ccc4c(/C=C/c5ccccn5)n[nH]c4c3)ccc2F)n(C)n1`: the Potency is 4.25 µM (active) in experiment [1]; 7.28 µM (active) and 7.42 µM (active) in experiment [2]; 9.16 µM (active) and 7.42 µM (active) in experiment [3].
With `CC1(C(=O)Nc2ccc(F)nc2)CCCN1c1nc(Nc2cc(C3CC3)[nH]n2)c2cccn2n1` (stereo not given), the Potency in experiment [1] was 10.7 µM (active); in experiment [2] it was 1.29 µM (active); in experiment [3], 0.649 µM (active).
For `CNc1nc(NCc2ccc(NS(C)(=O)=O)cc2Cl)cc(-c2ccccn2)n1` the same measures were 2.68 µM (active), 11.5 µM (active) and 7.28 µM (active).
For `CCN(CC)C(=O)c1ccc(Nc2nc(OCC3CCCCC3)c3[nH]cnc3n2)cc1` the same measures were 10.7 µM (active), 3.65 µM (active) and 1.83 µM (active).
For `O=S(=O)(Nc1ccccc1N1CCCCC1)c1ccc(Cl)s1` the same measures were 5.35 µM (active), “inactive” and “inactive”.
Consider `Cc1cc(-c2cnc(N)c3c(-c4ccc5scnc5c4)csc23)n(C)n1`, for which the Potency in experiment [1] is 10.7 µM (active); in experiment [2] it was 4.59 µM (active); in experiment [3], 5.78 µM (active).
In the case of `Nc1nc2c(cnn2CCCc2ccc(O)cc2)c2nc(-c3ccco3)nn12`, the Potency in experiment [1] was 3.01 µM (active). Moreover, the Potency result in experiment [2] and in experiment [3] was “inactive” each time.
In the case of `Cn1nc(-c2ccc(C(F)(F)F)cc2)nc2c(=O)n(C)c(=O)nc1-2`, the Potency result in experiment [1] was “inactive”. The figures for the Potency in experiment [2] and in experiment [3] were 2.58 µM (active) and 2.3 µM (active), respectively.
For `Cc1cc(F)ccc1[C@H]1C[C@@H](N2CCN3C(=O)CC[C@H]3C2)CCN1C(=O)N(C)[C@H](C)c1cc(C(F)(F)F)cc(C(F)(F)F)c1` the same measures were 10.7 µM (active), 23 µM (active) and 14.5 µM (active).
As for `COc1cc(N2CCC(O)CC2)ccc1Nc1nc(Nc2ccccc2S(=O)(=O)C(C)C)c2[nH]cnc2n1`, the figures for the Potency in experiment [1], in experiment [2] and in experiment [3] were 15.1 µM (active), 5.78 µM (active) and 4.09 µM (active), respectively.
For `CCOC(=O)c1ccc(OCCC2CCN(c3ccc(C)nn3)CC2)cc1` the same measures were 19 µM (active), “inactive” and “inactive”.
Take `CCC(C)CNCC(=O)N1CCc2sccc2C1COc1cccc(C)c1` (stereo not given): the Potency was 13.5 µM (active) in experiment [1], 16.3 µM (active) in experiment [2] and 20.5 µM (active) in experiment [3].
On to `CCOc1ccc(-n2c([C@@H](C)N(Cc3cccnc3)C(=O)Cc3ccc(OC(F)(F)F)cc3)nc3ncccc3c2=O)cc1`, for which the figures for the Potency in experiment [1] and in experiment [3] were 0.952 µM (active) and 18.3 µM (active), respectively.
For `CCCC(=O)C1(c2ccccc2)CCN(C(=O)[C@@H](Cc2ccc(OC)cc2)NC(=O)[C@@H](N)Cc2cncn2C)CC1` the same measures were 19 µM (active) and 18.3 µM (active).
With `O=c1nc(-c2ccccn2)sc2ccccc12`, the Potency entry in experiment [4] was “inactive”. Also, the Potency is 4.59 µM (active) in experiment [2] and 1.63 µM (active) in experiment [3].
Consider `Cc1cccc(N2CCN(C(=O)c3cc(S(=O)(=O)N(C)C)ccc3N3CCCC3)CC2)c1C`, for which, in experiment [1], the Potency was 13.5 µM (active). For the same compound, the Potency result in experiment [2] and in experiment [3] was “inactive” throughout.
For `CCn1c(=O)c(-c2ccc(Cl)cc2Cl)cc2cnc(Nc3ccc(N4CCNCC4)c(F)c3)nc21`, the Potency result in experiment [1] was “inactive”. The Potency was 290 nM (active) and 662 nM (active) in experiment [2]; 728 nM (active) and 742 nM (active) in experiment [3].
On to `CC(C)c1cc(-c2ccc(F)c3ccccc23)nc(N)n1`, for which the Potency in experiment [1] is 4.25 µM (active). Also, the Potency result in experiment [3] is “inactive”.
Take `CN(C)CC#CCCC(=O)C(O)(c1ccccc1)C1CCC1` (stereo not given): the Potency in experiment [1] is 10.7 µM (active). Besides, the Potency entry in experiment [2] and in experiment [3] was “inactive” in each case.
Regarding `Cc1nc(Nc2cnn(C3CCNCC3)c2)nc2c1N(C)C(=O)c1cc3ccccc3cc1N2C`, the Potency is 1.07 µM (active) in experiment [1], 5.15 µM (active) in experiment [2] and 2.05 µM (active) in experiment [3].
For `Cc1cc(C(C)Nc2ccccc2C(=O)O)c2nc(N3CCOCC3)cc(=O)n2c1` (stereo not given) the same measures were 8.49 µM (active), 0.409 µM (active) and 0.728 µM (active).
On to `CC[C@@H](C)Nc1cc(C(=O)NC2CC3CC[C@@H](C2)N3c2ccc(C(=O)C3CC3)cn2)c(C)cc1C(N)=O` (stereo not given in full), for which the Potency result in experiment [4] was “inactive”. In addition, the Potency in experiment [2] was 0.0742 µM (active); in experiment [3], 0.105 µM (active).
For the compound `COc1ccc(C2(CNC(=O)c3ccc(NC(=O)c4ccco4)cc3)CCOCC2)cc1`, the Potency entry in experiment [1], in experiment [2] and in experiment [3] was “inactive” throughout.
